According to PubChem BioAssay (NCATS):
Results filed as inconclusive are left out. Activity calls are given as the source filed them. Unless noted, calls come from the whole dose curve; as a rule, active = well fitted curve in the direction sought with a large enough effect; inconclusive = small, poorly fitted or top-dose-only effect, or another doubt; inactive = no such curve, though single readings can be large; an effect the other way counts as inactive or inconclusive.

Assays:
[1] = qHTS for differential inhibitors of proliferation of Plasmodium falciparum line D10 (AID 1877);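 note: parasites grown with compound for 72 h before DNA staining; plate controls were vehicle wells for no effect and reference inhibitor wells for full effect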
[2] = qHTS for differential inhibitors of proliferation of Plasmodium falciparum line Dd2 (AID 1882); settings: Potency: Plasmodium falciparum Dd2 proliferation inhibition;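 note: series mostly up to about 29 µM; plate controls were DMSO vehicle for no effect and 0.29 µM artemisinin for full effect; nearly all actives have a fitted effect of over 65% in size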
Method in brief: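 SYBR Green DNA fluorescence (ex 485, em 535 nm) after overnight lysis quantifies parasite growth; compound exposure lasted 72 h at 37 C on infected red cells at 2.5% hematocrit, 0.3% parasitemia (final). Artemisinin 0.29 uM and vehicle wells define normalization.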

[3] = qHTS for differential inhibitors of proliferation of Plasmodium falciparum line W2 (AID 1883); settings: Potency: Plasmodium falciparum W2 proliferation inhibition;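 note: parasites grown with compound for 72 h before lysis and staining; 0% = vehicle wells and -100% = control inhibitor wells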
[4] = qHTS for differential inhibitors of proliferation of Plasmodium falciparum line HB3 (AID 1886); settings: Potency: Plasmodium falciparum HB3 proliferation inhibition;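 note: parasites grown with compound for 72 h before SYBR Green readout; plate controls were vehicle for no effect and reference inhibitor for full effect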
[5] = qHTS Assay for Modulators of Human Peripheral Myelin Protein 22 (PMP22) Expression/Activity (AID 1967; active = well fitted curve in the direction sought with a large enough effect in the signal ratio; the % refers to the signal ratio;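 note: 0% = untreated cells and 100% end not stated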)
Method in brief: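 Mouse MSC80 Schwann cells carrying Pmp22 promoter–green click beetle luciferase plus EF-alpha–red luciferase control, dosed 24 h at 37 °C. Dual-filter luminescence, overlap-corrected; %Activity from green/red ratio normalised to untreated cells, concentration-response curves fitted.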

[6] = target: Ferritin light chain (Equus caballus) (UniProt P02791); test: qHTS Validation Assay for Identification of Novel General Anesthetics (AID 2323); note: series mostly up to about 77 µM; % is set by controls: 0 for no effect and ±100 for the full control effect
Sequence of Ferritin light chain (Equus caballus) (P02791 2-175 limits assumed): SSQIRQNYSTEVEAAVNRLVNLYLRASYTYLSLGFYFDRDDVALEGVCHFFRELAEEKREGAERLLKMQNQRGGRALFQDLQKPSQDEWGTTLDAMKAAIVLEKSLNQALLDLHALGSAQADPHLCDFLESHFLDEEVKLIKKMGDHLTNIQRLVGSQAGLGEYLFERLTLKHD
Method in brief: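 Horse-spleen apoferritin (10 uM) in PBS with 50% saturated 1-aminoanthracene; compounds pin-transferred, 10 min at room temperature. Fluorescence read at 380/535 nm, normalized to free 1-AMA and 1-AMA/apoferritin values; four-parameter Hill fit.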

[7] = target: ATP-dependent DNA helicase Q1 (Homo sapiens) (UniProt P46063); test: qHTS Validation Assay for Inhibitors of RecQ-Like Dna Helicase 1 (RECQ1) (AID 2353);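 note: plate controls were DMSO vehicle for no effect and enzyme-free control for full effect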
Sequence of ATP-dependent DNA helicase Q1 (Homo sapiens) (P46063 whole entry, looked up): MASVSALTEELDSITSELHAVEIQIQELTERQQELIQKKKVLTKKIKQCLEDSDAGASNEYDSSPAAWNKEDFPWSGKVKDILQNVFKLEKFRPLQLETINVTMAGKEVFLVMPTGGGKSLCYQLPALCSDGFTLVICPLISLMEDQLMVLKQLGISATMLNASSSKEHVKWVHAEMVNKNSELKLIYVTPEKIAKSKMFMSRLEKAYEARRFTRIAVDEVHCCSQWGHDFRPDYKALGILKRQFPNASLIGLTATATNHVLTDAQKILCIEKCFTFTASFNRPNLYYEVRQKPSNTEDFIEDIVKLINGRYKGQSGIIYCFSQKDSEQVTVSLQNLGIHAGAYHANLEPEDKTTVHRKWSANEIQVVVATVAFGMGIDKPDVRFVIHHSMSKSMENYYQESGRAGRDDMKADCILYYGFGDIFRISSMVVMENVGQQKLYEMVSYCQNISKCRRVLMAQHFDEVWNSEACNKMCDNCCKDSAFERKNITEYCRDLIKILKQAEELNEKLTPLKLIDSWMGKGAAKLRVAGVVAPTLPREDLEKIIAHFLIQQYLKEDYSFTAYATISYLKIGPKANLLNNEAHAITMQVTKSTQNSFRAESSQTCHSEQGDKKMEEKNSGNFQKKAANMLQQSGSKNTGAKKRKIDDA
Method in brief: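 RECQ1T1 50 nM; forked duplex (20 bp + 30-nt ss tails) 200 nM, ATP 2 mM final; pH 8.0, 2 mM MgCl2, 2.5 ug/ml poly(dI-dC); 15 min compound preincubation; discontinuous kinetic read over 2 h at RT.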

[8] = target: RecQ-like DNA helicase BLM (Homo sapiens) (UniProt P54132); test: qHTS Validation Assay for Inhibitors of Bloom's syndrome helicase (BLM) (AID 2364);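 note: plate controls were DMSO vehicle for no effect and enzyme-free control for full effect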
Sequence of RecQ-like DNA helicase BLM (Homo sapiens) (P54132 whole entry, looked up): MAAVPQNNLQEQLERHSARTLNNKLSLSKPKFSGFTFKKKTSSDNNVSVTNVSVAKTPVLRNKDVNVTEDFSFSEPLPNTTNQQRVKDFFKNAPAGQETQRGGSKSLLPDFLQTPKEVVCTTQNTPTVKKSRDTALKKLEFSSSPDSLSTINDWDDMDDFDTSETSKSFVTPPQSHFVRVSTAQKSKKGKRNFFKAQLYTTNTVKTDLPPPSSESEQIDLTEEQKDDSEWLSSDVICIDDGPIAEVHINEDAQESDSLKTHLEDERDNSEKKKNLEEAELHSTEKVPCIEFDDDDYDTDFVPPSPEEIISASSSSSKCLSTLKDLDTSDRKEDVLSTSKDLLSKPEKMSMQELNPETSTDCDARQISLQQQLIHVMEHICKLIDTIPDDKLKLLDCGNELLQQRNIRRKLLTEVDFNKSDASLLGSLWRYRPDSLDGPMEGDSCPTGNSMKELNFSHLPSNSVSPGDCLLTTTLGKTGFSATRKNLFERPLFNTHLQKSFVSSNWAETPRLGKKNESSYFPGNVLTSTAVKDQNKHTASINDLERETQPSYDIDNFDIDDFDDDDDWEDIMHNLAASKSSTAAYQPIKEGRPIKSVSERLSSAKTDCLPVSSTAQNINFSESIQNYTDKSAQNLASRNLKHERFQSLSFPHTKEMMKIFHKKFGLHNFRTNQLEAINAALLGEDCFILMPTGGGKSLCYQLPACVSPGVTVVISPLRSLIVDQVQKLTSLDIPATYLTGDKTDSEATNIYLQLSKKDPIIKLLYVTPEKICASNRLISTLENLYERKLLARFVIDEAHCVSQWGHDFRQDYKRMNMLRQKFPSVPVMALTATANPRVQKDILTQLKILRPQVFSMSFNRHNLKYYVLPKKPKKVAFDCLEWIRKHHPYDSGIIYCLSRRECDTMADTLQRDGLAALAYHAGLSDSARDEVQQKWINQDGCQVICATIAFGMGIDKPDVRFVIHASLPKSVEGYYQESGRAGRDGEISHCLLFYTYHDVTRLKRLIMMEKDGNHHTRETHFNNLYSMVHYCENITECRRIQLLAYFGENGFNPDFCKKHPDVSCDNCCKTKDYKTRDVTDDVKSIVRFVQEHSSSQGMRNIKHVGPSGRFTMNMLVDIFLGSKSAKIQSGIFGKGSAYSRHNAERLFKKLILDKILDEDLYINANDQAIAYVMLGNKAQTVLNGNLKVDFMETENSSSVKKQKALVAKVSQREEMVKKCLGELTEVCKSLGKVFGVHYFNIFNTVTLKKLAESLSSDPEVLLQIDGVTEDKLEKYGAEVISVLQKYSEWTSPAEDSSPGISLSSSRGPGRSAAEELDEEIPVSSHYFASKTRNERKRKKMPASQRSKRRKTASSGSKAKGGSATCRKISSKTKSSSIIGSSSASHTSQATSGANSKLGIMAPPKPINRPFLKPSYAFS
Method in brief: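 Forked 20-bp duplex substrate (200 nM, TAMRA/BHQ-2) plus 2 mM ATP added after 15 min compound preincubation with 50 nM enzyme, pH 8.0, poly(dI-dC) 2.5 ug/ml. Strand separation followed by fluorescence (525/598 nm) over 2 h, normalized to enzyme-free and DMSO controls.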

[9] = Validation screen for inhibitors of Lassa infection (AID 463096; calls by dose curve; note: % is set by controls: 0 for no effect and ±100 for the full control effect)
[10] = Validation screen for small molecules that induce DNA re-replication in MCF 10A normal breast cells (AID 463097); note: 0% is about no effect; nearly all actives have a fitted effect of over 60% in size
Method in brief: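 MCF 10A cells exposed to compound 48 hr at 37 C, 5% CO2, then Hoechst-stained 40 min. Laser-scanning imaging of nuclear DNA content (405 nm ex, 500-530 nm em); re-replication scored as rise in nuclei with elevated fluorescence intensity.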

[11] = Quantitative high throughput screen for delayed death inhibitors of the malarial parasite plastid, 96 hour incubation (AID 488745);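 note: luciferase-expressing P. falciparum in erythrocytes at 2% hematocrit and 0.1% parasitemia; series mostly up to about 29 µM; % is set by controls: 0 for no effect and ±100 for the full control effect; nearly all actives have a fitted effect of over 70% in size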
Method in brief: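 Readout is firefly luciferase luminescence from an integrated reporter in P. falciparum; lower signal marks inhibited growth. Cultures at 2% hematocrit and 0.1% parasitemia were treated with compound across two generations (96 h, 37 C, 5% CO2).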

[12] = Quantitative high throughput screen for delayed death inhibitors of the malarial parasite plastid, 48 hour incubation (AID 488752); note: % is set by controls: 0 for no effect and ±100 for the full control effect; nearly all actives have a fitted effect of over 65% in size
Method in brief: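 First, compound was pinned into RPMI 1640 medium containing 0.5% Albumax. Next, reporter-parasite-infected erythrocytes were added to 2% hematocrit and 0.1% parasitemia. After 48 h at 37 C under 5% CO2, luciferase detection reagent was added and luminescence read.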

[13] = target: M-phase phosphoprotein 8 (Homo sapiens) (UniProt Q99549); test: qHTS Validation Assay for Inhibitors for MPP8 Chromodomain Interactions with Methylated Histone Tails (AID 488949); note: top concentration of the series differs between compounds; % is set by controls: 0 for no effect and ±100 for the full control effect; nearly all actives have a fitted effect of over 55% in size
Method in brief: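 MPP8 (50 nM) was pre-bound to 50 nM biotinylated H3(1-18)K9me3 peptide in PBS pH 7.4 with 0.01% Tween-20. Compounds were then added for 30 min at room temperature, and complex disruption was read by AlphaScreen with streptavidin donor and nickel-chelate acceptor beads.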

[14] = target: Transient receptor potential cation channel subfamily V member 1 (Homo sapiens) (UniProt Q8NER1); test: HTS Assay for Compounds that Act as Enhancers of the Vanilloid Receptor 1 (AID 488979); note: 0% is about no effect
Method in brief: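 Calcium influx kinetics via Fluo-8 (480/520 nm) in TRPV1-expressing cells, 2000/well cultured overnight at 35.5C. Compound-alone read 3 min (agonist phase), followed by EC20 capsaicin challenge for 2 min (enhancer phase).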

[15] = target: Thyrotropin receptor (Homo sapiens) (UniProt P16473); test: qHTS Assay for Antagonists of the Thyroid Stimulating Hormone Receptor (AID 488980); note: series mostly up to about 58 µM; 0% is about no effect
Sequence of Thyrotropin receptor (Homo sapiens) (P16473 whole entry, looked up): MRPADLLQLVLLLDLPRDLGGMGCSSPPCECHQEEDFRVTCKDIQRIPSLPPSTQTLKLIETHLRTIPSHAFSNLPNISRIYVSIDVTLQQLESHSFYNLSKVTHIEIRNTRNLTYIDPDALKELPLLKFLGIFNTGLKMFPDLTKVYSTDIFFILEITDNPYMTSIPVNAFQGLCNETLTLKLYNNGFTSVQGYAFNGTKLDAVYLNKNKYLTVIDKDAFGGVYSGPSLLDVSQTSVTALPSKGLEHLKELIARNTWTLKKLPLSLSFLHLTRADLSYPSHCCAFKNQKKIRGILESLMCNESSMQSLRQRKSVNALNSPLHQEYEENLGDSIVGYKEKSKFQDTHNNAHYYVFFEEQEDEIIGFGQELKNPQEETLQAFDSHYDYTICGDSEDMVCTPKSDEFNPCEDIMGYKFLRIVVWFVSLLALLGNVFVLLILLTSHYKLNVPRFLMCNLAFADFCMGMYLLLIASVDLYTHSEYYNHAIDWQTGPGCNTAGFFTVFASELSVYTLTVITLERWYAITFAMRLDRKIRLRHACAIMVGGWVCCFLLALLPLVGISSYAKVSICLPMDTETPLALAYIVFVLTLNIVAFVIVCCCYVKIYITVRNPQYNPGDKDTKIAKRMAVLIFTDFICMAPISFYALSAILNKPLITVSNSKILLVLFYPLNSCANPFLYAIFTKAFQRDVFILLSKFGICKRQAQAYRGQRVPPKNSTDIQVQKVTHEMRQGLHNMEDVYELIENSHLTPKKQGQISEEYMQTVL
Method in brief: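 TSHR-transfected HEK293 cells (2000/well) in HEPES-buffered HBSS with 70 uM RO 20-1724 were stimulated with 4 nM TSH (EC80, final) in the presence of compound. cAMP was measured by HTRF competition after lysis and 30 min at RT.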

[16] = target: Thyrotropin-releasing hormone receptor (Homo sapiens) (UniProt P34981); test: qHTS for Small Molecule Agonists and Allosteric Enhancers of Human TRH Receptor: Validation Screen for Agonists (AID 493127;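 active = calcium activation more than 3 SD above the typical response in the agonist read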;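 note: intracellular calcium rise by fluo-8 fluorescence before TRH EC20 addition; 0% is about no effect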); settings: TRH receptor agonist cell assay; at 2 µM; stronger effect = higher value
Sequence of Thyrotropin-releasing hormone receptor (Homo sapiens) (P34981 whole entry, looked up): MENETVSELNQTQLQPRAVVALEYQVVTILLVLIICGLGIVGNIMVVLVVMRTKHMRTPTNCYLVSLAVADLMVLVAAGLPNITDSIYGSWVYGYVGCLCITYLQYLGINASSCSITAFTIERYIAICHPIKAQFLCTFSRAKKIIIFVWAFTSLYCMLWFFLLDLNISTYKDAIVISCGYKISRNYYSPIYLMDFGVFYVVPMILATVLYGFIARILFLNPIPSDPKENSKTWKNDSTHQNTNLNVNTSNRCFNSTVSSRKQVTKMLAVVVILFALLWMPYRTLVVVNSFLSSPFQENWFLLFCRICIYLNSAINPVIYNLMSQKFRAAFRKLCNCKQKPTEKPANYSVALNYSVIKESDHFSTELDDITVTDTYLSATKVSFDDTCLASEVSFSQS
Method in brief: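 Compounds are added by online pintool to dye-loaded TRHR cells while fluorescence is recorded every second. A rise in calcium signal during the agonist read marks activation; a later 10 nM TRH addition (EC20) serves the separate enhancer mode.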

[17] = target: Galactokinase (Homo sapiens) (UniProt P51570); test: qHTS Validation Assay for Inhibitors of Human Galactokinase (GALK) (AID 493189); note: 0% is about no effect
Sequence of Galactokinase (Homo sapiens) (P51570 whole entry, looked up): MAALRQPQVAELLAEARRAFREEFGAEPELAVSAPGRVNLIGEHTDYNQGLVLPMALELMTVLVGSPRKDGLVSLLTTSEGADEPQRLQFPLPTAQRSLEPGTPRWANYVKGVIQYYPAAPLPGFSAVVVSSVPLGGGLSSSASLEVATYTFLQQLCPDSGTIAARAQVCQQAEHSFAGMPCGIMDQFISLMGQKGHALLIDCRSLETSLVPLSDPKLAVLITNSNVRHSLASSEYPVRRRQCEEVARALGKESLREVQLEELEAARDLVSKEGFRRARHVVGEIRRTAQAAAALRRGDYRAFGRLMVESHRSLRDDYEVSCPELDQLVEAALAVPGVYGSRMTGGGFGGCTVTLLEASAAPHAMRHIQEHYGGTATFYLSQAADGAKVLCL
Method in brief: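 GALK (5 nM) with 35 uM ATP and 100 uM galactose in HEPES pH 8.0 with MgCl2, NaCl, DTT and BSA. Reaction ran 1 h at room temperature. Residual ATP read by Kinase-Glo Plus luminescence.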

[18] = target: Voltage-gated inwardly rectifying potassium channel KCNH2 (Homo sapiens) (UniProt Q12809); test: qHTS Assay for Small Molecule Inhibitors of the Human hERG Channel Activity (AID 588834);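 note: top concentration of the series differs between compounds; % is set by controls: 0 for no effect and ±100 for the full control effect; lower thallium flux fluorescence means stronger hERG block; nearly all actives have a fitted effect of over 50% in size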
Sequence of Voltage-gated inwardly rectifying potassium channel KCNH2 (Homo sapiens) (Q12809 whole entry, looked up): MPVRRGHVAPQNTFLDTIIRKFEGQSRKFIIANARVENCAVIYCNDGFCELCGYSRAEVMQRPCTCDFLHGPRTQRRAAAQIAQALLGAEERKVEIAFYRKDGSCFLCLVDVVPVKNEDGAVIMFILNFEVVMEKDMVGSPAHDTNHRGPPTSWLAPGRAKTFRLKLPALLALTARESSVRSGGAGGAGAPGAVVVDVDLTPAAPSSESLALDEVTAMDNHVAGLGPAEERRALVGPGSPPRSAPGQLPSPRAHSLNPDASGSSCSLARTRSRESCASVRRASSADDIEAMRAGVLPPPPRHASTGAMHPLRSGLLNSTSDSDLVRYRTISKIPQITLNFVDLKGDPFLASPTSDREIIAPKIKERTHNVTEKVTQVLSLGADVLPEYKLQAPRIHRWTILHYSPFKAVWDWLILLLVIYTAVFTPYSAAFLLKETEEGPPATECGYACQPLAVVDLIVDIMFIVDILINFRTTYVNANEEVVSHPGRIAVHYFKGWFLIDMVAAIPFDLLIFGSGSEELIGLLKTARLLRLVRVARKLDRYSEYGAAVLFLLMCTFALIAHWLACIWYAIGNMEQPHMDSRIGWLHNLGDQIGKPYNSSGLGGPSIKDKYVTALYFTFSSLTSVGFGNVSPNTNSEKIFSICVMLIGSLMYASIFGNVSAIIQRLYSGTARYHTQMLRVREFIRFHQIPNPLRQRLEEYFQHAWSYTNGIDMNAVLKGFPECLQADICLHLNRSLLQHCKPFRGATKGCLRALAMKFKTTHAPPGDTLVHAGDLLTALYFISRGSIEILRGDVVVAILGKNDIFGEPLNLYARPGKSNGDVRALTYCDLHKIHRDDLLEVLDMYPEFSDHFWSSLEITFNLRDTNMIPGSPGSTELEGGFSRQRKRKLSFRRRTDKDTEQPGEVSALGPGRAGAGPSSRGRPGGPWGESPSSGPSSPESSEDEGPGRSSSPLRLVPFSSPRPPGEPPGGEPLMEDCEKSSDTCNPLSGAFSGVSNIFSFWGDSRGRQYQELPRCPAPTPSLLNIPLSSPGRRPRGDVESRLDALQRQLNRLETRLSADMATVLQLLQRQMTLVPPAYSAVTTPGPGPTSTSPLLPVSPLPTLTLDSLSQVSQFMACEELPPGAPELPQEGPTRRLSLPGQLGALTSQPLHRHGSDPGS
Method in brief: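 Thallium serves as surrogate for K+ influx through BacMam-delivered hERG in U2OS cells. Compounds are added for about 10 minutes after dye loading; stimulation buffer then starts flux, monitored kinetically on FDSS.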

[19] = tested on: Zika virus NS2B-NS3 protease; test: Primary screen GU AMC qHTS for Zika virus inhibitors (AID 1347154);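 note: 0% = no-inhibitor control and -100% = no-enzyme control; nearly all actives have a fitted effect of over 70% in size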
Method in brief: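 Fluorogenic AMC-substrate cleavage by noncovalent NS2B-NS3 protease complex (25 nM, pH 8.0 Tris buffer with Tween 20) followed for 15 minutes at room temperature (~20% conversion). Percent inhibition from ex340/em450 signal change, fitted by 4-parameter Hill equation.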

[20] = Primary qHTS for small molecule stabilizers of the endoplasmic reticulum resident proteome: Secreted ER Calcium Modulated Protein (SERCaMP) assay (AID 1508630); note: % is set by controls: 0 for no effect and ±100 for the full control effect
Method in brief: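 The SH-SY5Y reporter protocol was run at 3 concentrations up to 38.3 uM (primary) or 11 concentrations (follow-up): 16 h compound, 100 nM thapsigargin for 4 h, then extracellular luciferase luminescence.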

COc1cc(CCN)ccc1O
inactive: Potency [1] | Potency [2] | Potency [3] | Potency [4] | outcome [5] | outcome [6] | Potency [7] | Potency [8] | Potency [9] | Potency [10] | Potency [11] | Potency [12] | Potency [13] | outcome [14] | outcome [15] | activation [16] -0.312% | outcome [17] | Potency [18] | Potency [19] | Potency [20]
